# Source: PubChem BioAssay
# Shiga inhibitor = A qHTS for Small Molecule Inhibitors of Shiga Toxin; Vero cells, Shiga toxin protein synthesis inhibition reporter; inhibition, % at 38.7 µM; 9.2% of 290,000 active; in the data active = inhibition mostly above about 28%, no sharp cut-off; inactive = mostly below about 43%; also: 0% is about no effect
# Pf growth 96h = Primary qHTS for delayed death inhibitors of the malarial parasite plastid, 96 hour incubation; 6.9% of 320,000 active; P. falciparum luciferase reporter growth, 96 h; Potency, µM (top dose mostly 28.7 µM), without a hit: at the highest dose activity change, negative = inhibition, most hits filed as inhibitors; also: potency is read from the fitted curve at half-maximal effect; % is scaled to controls: 0 for no effect and ±100 for the full control effect
#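 P. falciparum expressing integrated firefly luciferase grown in erythrocytes (2% hematocrit, 0.05% parasitemia final) with compounds for 96 hours at 37 C, 5% CO2. Growth inhibition read as loss of luminescence after adding luciferase detection reagent.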
# Pf growth 48h = Primary qHTS for delayed death inhibitors of the malarial parasite plastid, 48 hour incubation; 5.9% of 310,000 active; P. falciparum luciferase growth in erythrocytes, 48 h; Potency, µM (doses to about 28.7 µM), inactives show at the highest dose activity change, negative = inhibition, hits mostly inhibitors; also: potency is read from the fitted curve at half-maximal effect; % is scaled to controls: 0 for no effect and ±100 for the full control effect
#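 A one-generation exposure of luciferase-tagged malaria parasites in RPMI 1640/Albumax erythrocyte culture, 37 C and 5% CO2. Inhibition is inferred from decreased luminescence after adding detection reagent.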
# CHX counter = Cycloheximide Counterscreen for Small Molecule Inhibitors of Shiga Toxin; max response, %; cell reporter, cycloheximide protein synthesis inhibition counterscreen; 12% of 300,000 active; in the data active = max response mostly above about 13%, no sharp cut-off; inactive = mostly below about 14%; also: read at 38.3 µM for the half of the compounds with a filed dose; 0% is about no effect
# NS1 function inh = qHTS Assay for Inhibitors of Influenza NS1 Protein Function; 0.4% of 270,000 active; Potency, µM (doses to about 46.1 µM), for inactives: at the top dose activity, positive = more growth; calls by dose curve; also: potency is read from the fitted curve at half-maximal effect; actives are rising curves; nearly all actives have a fitted effect of over 50% in size
#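 In this qHTS, NS1 from influenza A is expressed in budding yeast, where it slows growth. Cells are switched from glucose to 2% galactose medium (pH 6.0, -URA), treated with compound, and growth recovery is read at OD600.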
# Giardia FBPA inh-1 = qHTS Assay for Inhibitors of Fructose-1,6-bisphosphate Aldolase from Giardia Lamblia; A8B2U2; purified Giardia FBPA; Potency, µM (doses to about 59.6 µM), inactives show at the highest dose activity, negative = inhibition, actives largely listed as inhibitors; 0.71% of 290,000 active; also: potency is read from the fitted curve at half-maximal effect; % is scaled to controls: 0 for no effect and ±100 for the full control effect; nearly all actives have a fitted effect of over 55% in size
# Target sequence (A8B2U2 whole entry, looked up): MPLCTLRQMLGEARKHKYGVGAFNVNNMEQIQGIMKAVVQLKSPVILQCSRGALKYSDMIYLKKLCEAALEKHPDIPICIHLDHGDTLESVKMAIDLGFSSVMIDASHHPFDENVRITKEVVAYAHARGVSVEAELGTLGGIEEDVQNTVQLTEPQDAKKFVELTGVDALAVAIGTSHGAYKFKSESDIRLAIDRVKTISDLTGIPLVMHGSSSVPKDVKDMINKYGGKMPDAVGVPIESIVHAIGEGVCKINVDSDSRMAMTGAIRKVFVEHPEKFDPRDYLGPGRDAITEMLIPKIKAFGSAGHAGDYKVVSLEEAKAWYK
#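 40 nM FBPA preincubated 10 min at RT with compound (up to 57.5 uM final), then substrate plus GAPDH/TPI/NAD/arsenate coupling and diaphorase/resazurin added. Fluorescence read after 20 min at RT, 525/598 nm.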
# Giardia growth = qHTS Assay for Inhibitors of Fructose-1,6-bisphosphate Aldolase from Giardia Lamblia: Giardia lamblia growth inhibition | shares compounds with Giardia FBPA inh-1 | Giardia lamblia trophozoite growth inhibition | Potency, µM (doses to about 57.5 µM), inactives show top-dose activity change, negative = inhibition, usual class: inhibitors | 5% of 1,500 active;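 also: potency is read from the fitted curve at half-maximal effect; trophozoites exposed to compound for 48 h at 37 °C; % is scaled to controls: 0 for no effect and ±100 for the full control effect; nearly all actives have a fitted effect of over 70% in size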
# Mammalian tox = qHTS Assay for Inhibitors of Fructose-1,6-bisphosphate Aldolase from Giardia Lamblia: Mammalian cellular toxicity; shares compounds with Giardia FBPA inh-1; mammalian cell viability counter-screen, qHTS; Potency, µM (series often up to 57.5 µM), without a hit: at the top dose viability change, negative = toxicity, hits mostly inhibitors; 4% of 1,500 active; AID 2786, 2010;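 also: Chinese hamster ovary cells used as mammalian cytotoxicity surrogate; viability measured as cellular ATP by luminescence; potency is read from the fitted curve at half-maximal effect; compound exposure lasted 48 h before reading; % is scaled to controls: 0 for no effect and ±100 for the full control effect; nearly all actives have a fitted effect of over 60% in size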
# Giardia FBPA inh-2 = qHTS Assay for Inhibitors of Fructose-1,6-bisphosphate Aldolase from Giardia Lamblia: Primary screen confirmation. 5% of 1,500 active. purified Giardia aldolase enzyme activity, qHTS. Potency, µM (doses to about 57.5 µM), for inactives: at the highest dose activity change, negative = inhibition, most hits filed as inhibitors. shares compounds with Giardia FBPA inh-1. AID 2787, 2010; also: potency is read from the fitted curve at half-maximal effect; % is scaled to controls: 0 for no effect and ±100 for the full control effect; nearly all actives have a fitted effect of over 45% in size
# Rabbit aldolase = qHTS Assay for Inhibitors of Fructose-1,6-bisphosphate Aldolase from Giardia Lamblia: Rabbit FBPA Selectivity. shares compounds with Giardia FBPA inh-1. Rabbit muscle FBPA enzyme inhibition, selectivity counter-screen. Potency, µM (titrated, usually from 57.5 µM), without a hit: top-dose activity, negative = inhibition, hits mostly inhibitors. 4% of 1,500 active. AID 2794, 2010; also: potency is read from the fitted curve at half-maximal effect; % is scaled to controls: 0 for no effect and ±100 for the full control effect; nearly all actives have a fitted effect of over 60% in size
# Target sequence (P00883 whole entry, looked up): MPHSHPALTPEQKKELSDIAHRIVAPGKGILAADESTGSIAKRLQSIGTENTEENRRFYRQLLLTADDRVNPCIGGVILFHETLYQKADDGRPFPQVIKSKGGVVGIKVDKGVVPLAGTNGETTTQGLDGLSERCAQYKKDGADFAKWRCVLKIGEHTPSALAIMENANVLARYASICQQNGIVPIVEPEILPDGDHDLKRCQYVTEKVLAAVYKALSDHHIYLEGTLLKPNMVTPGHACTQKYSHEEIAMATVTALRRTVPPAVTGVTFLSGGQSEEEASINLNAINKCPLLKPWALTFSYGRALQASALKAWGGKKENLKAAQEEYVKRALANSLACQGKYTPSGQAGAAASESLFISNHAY
# GAPDH counter = qHTS Assay for Inhibitors of Fructose-1,6-bisphosphate Aldolase from Giardia Lamblia: Coupling assay counterscreen confirmation | shares compounds with Giardia FBPA inh-1 | GAPDH coupling enzyme counterscreen, biochemical, qHTS | Potency, µM (titrated, usually from 57.5 µM), for the others: top-dose activity change, negative = inhibition, actives largely listed as inhibitors | 6% of 1,500 active | AID 2795, 2010; also: potency is read from the fitted curve at half-maximal effect; % is scaled to controls: 0 for no effect and ±100 for the full control effect; nearly all actives have a fitted effect of over 55% in size
# * hit, by the source's call; ? = inconclusive; · = no result shown; [ ] = another dose, or the depositor's remark. Sampled rows, rich in hits. Any-hit rate of the full collection: about 21%. Unless noted, calls follow the shape of the dose curve; as a rule, active = well fitted curve in the direction sought with a large enough effect; inconclusive = small, poorly fitted or top-dose-only effect, or another doubt; inactive = no such curve, though single readings can be large; an effect the other way counts as inactive or inconclusive.
SMILES,Shiga inhibitor,Pf growth 96h,Pf growth 48h,CHX counter,NS1 function inh,Giardia FBPA inh-1,Giardia growth,Mammalian tox,Giardia FBPA inh-2,Rabbit aldolase,GAPDH counter
CCOC1C(=O)NC(=O)N1Cc1ccccc1 (stereo unspecified),-6,64%,42%,2,-1%,28µM*,11%,-7%,13%,10%,5%
Cc1ccc(NC(=O)CN(C)C2CCCCC2)cc1Cl,-1,?,-15%,5,-18%,20µM*,18%,2%,8%,2%,1%
CC(=O)c1ccccc1OC(=O)COc1ccc([N+](=O)[O-])cc1,-5,209%,4%,-3,9%,8%,·,·,·,·,·
CN(CCc1ccccn1)Cc1ccc(Cl)cc1Cl,60,40%,50%,17*,-1%,18µM*,23%,5%,2%,0%,13%
O=C(Nc1ccccc1)Oc1ccc[nH]c1=O,16,42%,16%,21*,-3%,1.4µM*,13%[38.3 µM],?,0.23µM*,0.73µM*,2.6µM*
O=C(c1cccs1)N1CCN(c2nc3ccc([N+](=O)[O-])cc3s2)CC1,·,-1%,0%,·,·,·,·,·,·,·,·
COc1ccc(S(=O)(=O)N2CCC3(CC2)OCCO3)cc1,-1,-17%,-9%[5.75 µM],-1,·,6%,·,·,·,·,·
CN1CCN(C(=O)C2CCCN(c3ncnc4c3nc3n4CCCCC3)C2)CC1 (stereo unspecified),-3,1%,?,-3,-12%,·,·,·,·,·,·
CC1CC(=O)N(c2ccc(C(C)C)cc2)C(=O)C1,3,27%,-26%,-1,18%,-4%,·,·,·,·,·
Cc1nc(C(=O)NNC(=O)c2ccc(Cl)cc2)cs1,17,?,?,15,1%,18µM*,?,-26%,1%,6%,8%
O=C(C[n+]1cc(-c2ccccc2)n2c1CCC2)Nc1nc(-c2ccccc2)cs1,1,?,?,12,2%,-15%,·,·,·,·,·
CCCc1cc(=O)[nH]c(SCC(=O)N2CCCC2=O)n1,·,19%,?,·,·,·,·,·,·,·,·
COc1ccc2c(c1OC)C(=O)N(c1nc(SC)n[nH]1)C2=O,5,167%,4%,-1,-8%,16µM*,19%,6%,-2%,2%,-18%
COc1cc(/C=C(\C#N)C(=O)c2c[nH]c3ccccc23)cc(OC)c1O,28,26%,6%,1,·,7.9µM*,-18%,3%,2µM*,?,?
Cc1c(N2C(=O)/C(=C3\C(=O)N(CC(=O)O)c4ccccc43)SC2=S)c(=O)n(-c2ccccc2)n1C,-8,82%,39%,-3,-6%,10µM*,29%,21%,?,-19%,?
Nc1ccc(N2CCCCC2)c(S(=O)(=O)Nc2ccccc2Cl)c1,18,24%,4%,6,7%,16µM*,29%,-9%,-7%,5%,-11%
Cn1c(=O)c2[nH]c(N/N=C(/C#N)C(N)=O)nc2n(C)c1=O,-4,17%,23%,-2,-2%,20µM*,34%,-5%,5%,2%,-2%
Cc1cc(O)c(C(C)C)cc1N=Cc1cc([N+](=O)[O-])ccc1O,4,?,?,2,-51%,?,18%[38.3 µM],?,9.2µM*,13µM*,16µM*
Cc1ccc(CN2CCN(Cc3ccco3)CC2)cc1,-3,?,5%,-1,10%,16µM*,-6%,2%,-2%,7%,-18%
COc1ccc(C(=O)NC(c2ccccc2Cl)c2cc(Cl)c3cccnc3c2O)cc1 (stereo unspecified),-2,·,·,-2,·,·,·,·,·,·,·
Cc1ccc(S(=O)(=O)N2CCCCC2)cc1NC(=O)CSc1ncccn1,·,13%,20%,·,·,·,·,·,·,·,·
CCCCn1c(=O)[nH]c(=O)c2c1nc(-c1ccc3ccccc3c1)n2CC,-14,?,-28%,1,·,2%,·,·,·,·,·
CC(C)(C)NNC(=S)Nc1ccc(S(=O)(=O)N2CCOCC2)cc1,8,-5%,-17%,-2,·,22µM*,-3%[10.4 µM],-5%,0%,7%,8%
COc1ccc(C(=O)N2CCCC(c3ccccc3)C2)cc1 (stereo unspecified),-10,·,0%,-2,-72%,7%,·,·,·,·,·
COc1ccccc1CN1CCN(Cc2ccco2)CC1,-2,-12%,·,-2,-1%,16µM*,-6%[10.4 µM],0%,4%,3%,8%
Nn1c(SCC(=O)Nc2cccc(C(F)(F)F)c2)nncc1=O,-2,-1%,?,-2,?,25µM*,-9%[10.4 µM],-8%,-4%,-7%,0%
O=C(O/N=C1\CCCc2ccccc21)C1CC1,-8,18%,103%,-1,·,-3%,·,·,·,·,·
COc1cccc(C(=O)NC2CCNCC2)c1,-9,?,-11%,-2,14%,-2%,·,·,·,·,·
C=CCCN(C(C)C(=O)OC)S(=O)(=O)c1ccccc1Br (stereo unspecified),-8,·,·,-1,·,7%,·,·,·,·,·
Nc1nc(=S)c2ncn(C3OC(CO)C(O)C3O)c2[nH]1 (stereo unspecified),9,0%,4%,-4,6%,6.3µM*,3%[10.4 µM],2%,1%,2%,1%
